Assay [1] is described as follows: HUVEC growth inhibition – cell-based, human, primary screen (AID 575;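 active = viability at or below 30% in both replicate assays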;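 note: 100% = median of untreated cell wells with 0.1% DMSO on each plate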). The following applies: HUVEC proliferation, CellTiter-Glo luminescence, 72 h; at 10 µM; stronger effect = lower value. Background: In ATP-based viability assays light output follows the ATP content of the culture.
A short description of assay [2]: H69AR cell proliferation blockers – human, duplicate replicates, primary screen (AID 580;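 active = viability at or under a set limit in both replicates, limit being median viability minus 3 SD, cut at about 48% in these data, passing the limit was not always enough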;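 note: 100% = mean luminescence of untreated wells and 0% = no signal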). The note with it: H69AR lung tumor cells viability, ATP luminescence, 72 h; at 10 µM; stronger effect = lower value.
A short description of assay [3]: MRP1 drug-resistance reversers in H69AR cells – cell-based, doxorubicin co-treatment, pilot screen (AID 601;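 active = viability loss from added drug above about 55%, and viability with drug at most 40%, in both replicates, limit read from the data, passing the limit was not always enough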). The following applies: CellTiter-Glo, 72 h, at 10 µM; for differential viability (reversal): stronger effect = higher value.
Assay [4] is described as follows: yeast transport mutant growth inhibition pilot in 384-well plates, post-Golgi transport modulator project (AID 636). The following applies: absorbance 615 nm, about 18 h, stronger effect = higher value.
Assay [5] is described as follows: growth suppression of yeast trafficking mutant, preliminary HTS, modulators of trafficking downstream of Golgi apparatus project, 1536-format plate, OD 615 nm (AID 637; in the data active = inhibition above about 30%). The following applies: yeast transport mutant growth, absorbance 615 nm, 18 h; stronger effect = higher value.
Where [6] appears, read: H69AR cells + 2 uM doxorubicin, measured here: viability with 2 uM doxorubicin, stronger effect = lower value.
The mark [7] stands for this setting: H69AR cells, compound alone cytotoxicity.

Calls of active or inactive are those of the source. Cut-off read from the data, not from the text of the source, unless noted: active = inhibition above about 31%; inactive = the rest. Peptide text beside a SMILES is read from it. * marks the point of attachment. Boc = CC(C)(C)OC(=O)*

The viability is a read-out of living cells in per cent, often relative to untreated cells. The inhibition is the relative decrease from the control value, in per cent.

Take `O=C1C=C(NCc2ccco2)C2(CCCCC2)O1`: the viability is 95.7% (inactive) in assay [1], 105% (inactive) in assay [2], 82.2% in assay [3] (setting [6]) and 105% in assay [3] (setting [7]). Besides, the differential viability (reversal) in assay [3] (H69AR cells + 2 uM doxorubicin) was 22.5% (inactive). Also, the inhibition in assay [4] was -1.95% (inactive); in assay [5], 5.08% (inactive).
For the compound `Cc1cccc2cc(CN(Cc3nnnn3Cc3ccco3)C3CCCC3)c3nnnn3c12`, the values for the viability in assay [1] and in assay [2] were 86.8% (inactive) and 85.6% (inactive), respectively. For the same compound, the inhibition was 68.2% (active) in assay [4] and 4.44% (inactive) in assay [5].
`CC(C)(C)OC(=O)N1CCCC1C(=O)N1CCCC1C(=O)N1CCCC1C(=O)O` (stereo not drawn) (Boc-Pro-Pro-Pro-OH; configuration not given here): the viability in assay [1] was 101% (inactive); in assay [2] it was 97.9% (inactive); in assay [3] (setting [6]) it was 94.8%; in assay [3] (setting [7]), 97.9%. The differential viability (reversal) in assay [3] (H69AR cells + 2 uM doxorubicin) is 3.05% (inactive). The inhibition was -5.06% (inactive) in assay [4] and -0.95% (inactive) in assay [5].
For `COc1ccc(CCNC(=O)C2CCCN(c3nn4c(=O)cc(C)nc4s3)C2)cc1OC` (centres undefined), the viability in assay [1] is 78.6% (inactive); in assay [2], 86.4% (inactive); in assay [3] (setting [6]) it was 91%; in assay [3] (setting [7]), 86.4%. The differential viability (reversal) in assay [3] (H69AR cells + 2 uM doxorubicin) was -4.58% (inactive). Moreover, the inhibition is -6.8% (inactive) in assay [4] and 3.65% (inactive) in assay [5].
As to `C=CCNc1oc(-c2cccc3ccccc23)nc1C#N`, the viability in assay [1] was 92.5% (inactive); in assay [2], 84.8% (inactive); in assay [3] (setting [6]), 84.1%; in assay [3] (setting [7]) it was 84.8%. Moreover, in assay [3] (H69AR cells + 2 uM doxorubicin), the differential viability (reversal) is 0.75% (inactive). The results for the inhibition in assay [4] and in assay [5] were -5.47% (inactive) and -0.95% (inactive), respectively.
In the case of `O=C(O)C1C2CCC(C2)C1C(=O)NCCCn1ccnc1` (centres undefined), the viability in assay [1] is 112% (inactive); in assay [2], 90.6% (inactive); in assay [3] (setting [6]), 84.4%; in assay [3] (setting [7]), 90.6%. For the same compound, in assay [3] (H69AR cells + 2 uM doxorubicin), the differential viability (reversal) is 6.16% (inactive). For the same compound, the inhibition in assay [4] was -7.24% (inactive); in assay [5], -0.79% (inactive).
In the case of `N#CC(C(=O)NCCc1ccccc1)c1nc2ccccc2nc1N1CCOCC1` (centres undefined), the results for the viability in assay [1], in assay [3] (setting [6]) and in assay [3] (setting [7]) were 82.7% (inactive), 62.6% and 59.2%, respectively. Also, the differential viability (reversal) in assay [3] (H69AR cells + 2 uM doxorubicin) was -3.4% (inactive). Also, the inhibition in assay [4] was -0.53% (inactive); in assay [5], -5.71% (inactive).
`CCOC(=O)C1=C(Cn2cnc3ccccc32)NC(=O)NC1c1cc(C)ccc1C` (centres undefined): the values for the viability in assay [1], in assay [3] (setting [6]) and in assay [3] (setting [7]) were 93.7% (inactive), 60.1% and 42.5%, respectively. Besides, the differential viability (reversal) in assay [3] (H69AR cells + 2 uM doxorubicin) was -17.6% (inactive). In addition, the inhibition is -1.71% (inactive) in assay [4] and 1.43% (inactive) in assay [5].
`CCn1c(=N)n(CC(O)COc2cccc(C)c2)c2ccccc21` (centres undefined): the viability was 69.9% (inactive) in assay [2], 72.3% in assay [3] (setting [6]) and 69.9% in assay [3] (setting [7]). For the same compound, in assay [3] (H69AR cells + 2 uM doxorubicin), the differential viability (reversal) is -2.36% (inactive). Further, the inhibition was 3.55% (inactive) in assay [4] and -5.08% (inactive) in assay [5].
`CN1CCCN(C(c2ccccc2)c2ccc(Cl)cc2)CC1` (centres undefined): the viability is 54.3% (inactive) in assay [1], 69.4% in assay [3] (setting [6]) and 44.8% in assay [3] (setting [7]). For the same compound, the differential viability (reversal) in assay [3] (H69AR cells + 2 uM doxorubicin) is -24.5% (inactive).
As to `COc1cccc2c1C(=O)c1c(O)c3c(c(O)c1C2=O)C[C@@](O)(C(=O)CO)C[C@@H]3O[C@H]1C[C@H](N)[C@H](O)[C@H](C)O1`, the viability in assay [1] was 22.1% (active); in assay [3] (setting [6]) it was 25.6%; in assay [3] (setting [7]) it was 18%. Besides, the differential viability (reversal) in assay [3] (H69AR cells + 2 uM doxorubicin) was -7.64% (inactive). The figures for the inhibition in assay [4] and in assay [5] were 0.26% (inactive) and 3% (inactive), respectively.
For the compound `Cc1cc(C)c(C(=O)CSc2nnc(-c3ccccc3Br)o2)cc1C`, the viability is 73.1% (inactive) in assay [2], 75.8% in assay [3] (setting [6]) and 73.1% in assay [3] (setting [7]). The differential viability (reversal) in assay [3] (H69AR cells + 2 uM doxorubicin) is -2.75% (inactive). The inhibition is -3.87% (inactive) in assay [4] and 3.49% (inactive) in assay [5].
As to `Oc1ccc(Nc2nc(-c3ccc(O)cc3)cs2)cc1`, the viability in assay [2] was 58.4% (inactive); in assay [3] (setting [6]), 88.1%; in assay [3] (setting [7]), 58.4%. The differential viability (reversal) in assay [3] (H69AR cells + 2 uM doxorubicin) is -29.7% (inactive). Also, the inhibition in assay [4] is -8.13% (inactive); in assay [5] it was -4.13% (inactive).
With `COC(=O)c1ccc(NC2(C#N)C(=O)Nc3ccccc32)cc1` (centres undefined), the viability in assay [1] is 69.2% (inactive); in assay [3] (setting [6]), 58.2%; in assay [3] (setting [7]) it was 42.1%. Further, the differential viability (reversal) in assay [3] (H69AR cells + 2 uM doxorubicin) was -16.1% (inactive). The inhibition is -5.33% (inactive) in assay [4] and 3.97% (inactive) in assay [5].
For the compound `CC(=O)Oc1cccc(/C=c2\sc3nc(-c4ccco4)nn3c2=O)c1`, the viability in assay [1] was 56.6% (inactive); in assay [3] (setting [6]) it was 55.8%; in assay [3] (setting [7]) it was 52.2%. Moreover, the differential viability (reversal) in assay [3] (H69AR cells + 2 uM doxorubicin) was -3.61% (inactive). Also, the inhibition in assay [4] is -0.91% (inactive); in assay [5], 1.27% (inactive).
As for `CC(C)Cn1c(N)c(C(=O)NCCN2CCOCC2)c2nc3ccccc3nc21`, the viability in assay [1] was 52.3% (inactive); in assay [3] (setting [6]) it was 79.3%; in assay [3] (setting [7]) it was 55.7%. The differential viability (reversal) in assay [3] (H69AR cells + 2 uM doxorubicin) is -23.6% (inactive). For the same compound, the inhibition in assay [4] was -5.2% (inactive); in assay [5], 3.65% (inactive).
With `CC(NCCC(c1ccccc1)c1ccccc1)c1ccccc1` (centres undefined), the viability was 2.03% (active) in assay [1], 2.41% in assay [3] (setting [6]) and 1.54% in assay [3] (setting [7]). Besides, the differential viability (reversal) in assay [3] (H69AR cells + 2 uM doxorubicin) was -0.87% (inactive). The results for the inhibition in assay [4] and in assay [5] were 3.77% (inactive) and -5.67% (inactive), respectively.
Regarding `Cc1ccc(C2C3CN(C(C)C)CC=C3C(C#N)=C(N)C2(C#N)C#N)cc1` (centres undefined), the viability in assay [1] was 62.9% (inactive). Besides, the values for the inhibition in assay [4] and in assay [5] were -6.27% (inactive) and 1.43% (inactive), respectively.
Regarding `Cn1cc(-c2nc3ccccc3[nH]2)c2ccccc21`, the viability in assay [1] is 81% (inactive); in assay [3] (setting [6]), 72%; in assay [3] (setting [7]), 62.2%. The differential viability (reversal) in assay [3] (H69AR cells + 2 uM doxorubicin) was -9.86% (inactive). Moreover, the figures for the inhibition in assay [4] and in assay [5] were -7.33% (inactive) and -0.63% (inactive), respectively.
As to `CCCn1c(N2CCN(CC(=O)NCc3cccs3)CC2)nc2ccccc21`, the viability in assay [1] is 97.6% (inactive); in assay [3] (setting [6]), 60.4%; in assay [3] (setting [7]), 59.9%. Moreover, in assay [3] (H69AR cells + 2 uM doxorubicin), the differential viability (reversal) is -0.505% (inactive). Besides, the inhibition in assay [4] is -4.47% (inactive); in assay [5], 6.03% (inactive).
On to `O=c1c2cn[nH]c2nc(SCc2ccc3c(c2)OCCO3)n1-c1ccccc1`, for which the results for the viability in assay [1], in assay [3] (setting [6]) and in assay [3] (setting [7]) were 74.4% (inactive), 83.9% and 61.7%, respectively. Also, in assay [3] (H69AR cells + 2 uM doxorubicin), the differential viability (reversal) is -22.2% (inactive). The figures for the inhibition in assay [4] and in assay [5] were 1.45% (inactive) and -4.44% (inactive), respectively.

For the origin of these results see PubChem BioAssay.
